Source: PubChem (several laboratories)
The list is not random: actives were taken first. Their share in the collection is about 3.7%.
BoNT F protease: BoNT/F light chain protease inhibitors, primary screen, biochemical, flow cytometry, MLPCN library. Multiplex microsphere protease cleavage assay. inhibition, % at 10 µM. Botulinum neurotoxin type F light chain protease (Clostridium botulinum). 360,000 compounds, 0.22% hits; in the data active = inhibition above about 35%, passing the limit was not always enough; inconclusive = no clear call, values can overlap the other calls; note: plate controls were buffer without enzyme for full effect and enzyme alone for no effect
BoNT A protease: BoNT/A light chain protease inhibitors, primary screen, biochemical, flow cytometry, MLPCN library | Botulinum neurotoxin type A light chain protease (Clostridium botulinum A str. ATCC 3502) | multiplex microsphere protease substrate cleavage | inhibition, % at 10 µM | 360,000 compounds, 0.17% hits | AID 588499, 2011; note: plate controls were buffer without enzyme for full effect and enzyme alone for no effect
Autofluor counter: counter-screen for toxin protease inhibitors: compound fluorescence | compound autofluorescence counterscreen, microsphere flow cytometry; hits give high values | fluorescence intensity (no concentration beside the values) | 360,000 compounds, 3.1% hits | AID 624483; in the data active = fluorescence intensity above about 16000; inconclusive = no clear call, values can overlap the other calls
MazEF act: activators of E. coli MazEF toxin-antitoxin RNase, primary screen, biochemical, fluorescence, uHTS; Endoribonuclease toxin MazF (Escherichia coli (strain K12)), P0AE70; FAM/BHQ RNA-DNA oligo cleavage fluorescence, 5 h; activation, % at 20 µM; 350,000 compounds, 0.32% hits; AID 504720, 2011; in the data active = activation above about 50%
Target sequence (P0AE70 whole entry, looked up): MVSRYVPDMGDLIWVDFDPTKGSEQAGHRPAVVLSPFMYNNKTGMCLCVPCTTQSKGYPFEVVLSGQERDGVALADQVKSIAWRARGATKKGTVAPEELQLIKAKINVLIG
Anthrax LF inh2: Bacillus anthracis LF protease inhibitors, primary screen, biochemical, multiplex microsphere, MLPCN library; Lethal factor (Bacillus anthracis), P15917; multiplex microsphere protease cleavage assay; inhibition, % at 10 µM; 360,000 compounds, 0.12% hits; AID 588501, 2011; note: plate controls were buffer without enzyme for full effect and enzyme alone for no effect
An asterisk follows results filed as active; ? = inconclusive; / = not tested or not shown; ! = a repeat was not active. Cut-off read from the data, not from the text of the source, unless noted: active = inhibition above about 30%; inconclusive = no clear call, values can overlap the other calls; inactive = below that.

SMILES	BoNT F protease	BoNT A protease	Autofluor counter	MazEF act	Anthrax LF inh2
O=C(Oc1c(-c2ccccc2)c(=O)n2c3c(cccc13)CC2)c1ccccc1	-38	-11	4779	4	-10
Cc1ccccc1C1C(C#N)=C2N=C(N)c3c(sc4c3CCCCC4)N2C2=C1C(=O)CC(C)(C)C2 (centres undefined)	-9	3	6644	165*	-4
CCN1C(=O)/C(=C2/SC(C)=C(C)N2CC)SC1=S	11	2	4231	76*	-4
CCn1c(SCC(=O)Nc2cc(C)on2)nnc1-c1ccc(S(=O)(=O)N2CCN(C)CC2)cc1	1	0	24027*	3	0
Nc1c(-c2cccs2)cnc2c(-c3ccc(F)cc3)cnn12	-19	-3	3466	3	-5
CC(C)CC(=O)Nc1cccc(-c2nc3ccccc3o2)c1	-2	0	23031*	3	1
O=C(CCSc1nccn1Cc1ccccc1)N1CCOCC1	7	6	20488*	-2	-6
O=C(COc1ccccc1Cl)NCCC1=CCCCC1	-3	-1	2364	-1	2
CN(C(=O)c1cccc(NC(=O)Cc2ccc(NC(=O)C3CCN(C(=O)CCc4ccccc4)CC3)cc2)c1)C1CC1	-4	0	4012	-2	-1
Brc1cnc2nc(SC/C=C/c3ccccc3)[nH]c2c1	?	2	3188	-6	6
Cc1ccc(C(=O)NCCN2CCCC2)cc1	-11	0	3009	-1	-2
CCN(CC(=O)Nc1ccc(OC)cc1)C(=O)c1cccc(S(=O)(=O)N2CCN(c3ccccc3)CC2)c1	0	0	2954	-2	-4
CC1=CC(C)=Nc2ccc(C)cc2N1	-9	0	18983*!	-25	3
NC(=S)Nc1cc2ccccc2c2ccccc12	-1	?	19680*	-1	-3
CN(C(=O)Cn1c(Cl)nc2c1c(=O)n(C)c(=O)n2C)C1CCS(=O)(=O)C1 (centres undefined)	10	0	6237	2	-3
NC(=S)Nc1cccc2cc3ccccc3cc12	-21	3	?	7	5
C=CCn1c(=S)sc2c(=O)[nH]cnc21	?	-1	3494	0	53*
N#CC(CCc1ccc([N+](=O)[O-])cc1)(CCc1ccc([N+](=O)[O-])cc1)C(N)=O	-1	-1	3515	-105	-6
COc1ccccc1N1CCN(C(=O)C(C)N(c2ccc(C)cc2)S(C)(=O)=O)CC1 (centres undefined)	5	1	4039	2	-9
CCOc1ccc(NC(=S)NC(=O)c2cnn(CC)c2)c([N+](=O)[O-])c1	-1	-1	5349	2	0
O=C(C1CCN(c2ccc(N3CCOCC3)nn2)CC1)N1CCN(c2ccc(F)cc2)CC1	1	2	22313*	-3	-1
N#C/C(=C\c1cccc(Br)c1)C(=O)N1CCCCC1	2	0	5298	8	-3
Cn1c(=O)[nH]c(=O)c2c1nc(Br)n2CCCSc1nc2ccccc2o1	-7	?	17409*	0	0
O=c1nc(/C=C/c2cc([N+](=O)[O-])ccc2Cl)cc(C(F)(F)F)[nH]1	3	3	22027*	0	0
N/C(=N\OC(=O)c1ccc(Cl)cc1)c1ccccn1	8	?	21717*	-5	0
SMILES	BoNT F protease	BoNT A protease	Autofluor counter	MazEF act	Anthrax LF inh2
COc1ccc(-n2c(O)c(C(C)=NCCCn3ccnc3)c(=O)[nH]c2=O)cc1	-6	-2	17270*	-3	1
CCOC(=O)CNc1c(-c2ccc(O)cc2)nc2ccccn12	1	1	23116*	-3	-2
O=S(=O)(NCc1ccccc1Cl)c1ccc(-n2cccn2)cc1	3	-1	4909	-1	-1
CCOC(=O)/C=c1/s/c(=C/c2ccc3cc(OC)ccc3c2)c(=O)n1CC(=O)NCC1CCCO1 (centres undefined)	24	2	4298	80*	0
O=S1(=O)N[C@H](Cc2ccccc2)COc2cc(N3CCSCC3)ccc21	-4	0	5564	/	-3
COc1ccccc1CN1CCCCC1c1cccnc1 (centres undefined)	0	2	22672*	9	0
CN(C)C(=O)CCc1ccc2c3c([nH]c2c1)[C@]1(C)[C@@H](C(=O)N2CCOCC2)C[C@H](CC(=O)NCc2cccc(C(F)(F)F)c2)C(=O)N1CC3	-3	0	3643	8	-4
COc1cc(C(=O)NCC(=O)N2CCN(S(=O)(=O)c3ccccc3)CC2)cc(OC)c1OC	?	?	?	4	?
Cc1cc(NC(=O)COC(=O)[C@@H]2CCCN2C(=O)c2cccs2)no1	1	0	3757	-1	4
Clc1ccc(Cc2ccccc2)nn1	-4	-2	21162*	5	-2
N=c1c[n+](N2CCOCC2)[n-]o1	4	1	5879	353*	3
CN(C)S(=O)(=O)c1ccc(C(=O)NCCOc2ccc(F)cc2)cc1	-7	-5	24248*	3	-3
COC(=O)c1cc(Cl)c(NC(=O)c2ccc(F)cc2)cc1OC	-2	-1	2133	8	-1
COc1cc(C(O)c2nc(-c3cccs3)cs2)ccc1F (centres undefined)	0	0	3359	/	2
COC(=O)c1cc(OC)c(OC)cc1NC(=S)N1CCN(C)CC1	-4	-1	10029	-1	1
O=C(NCc1ccccc1)N1CCn2c(nc3ccccc32)C1	0	2	19281*	-7	-3
O=C(NCCN1CCOCC1)c1cc(-c2ccc(Cl)cc2)on1	-5	?	17467*	4	-3
O=S(=O)(Nc1ccon1)c1ccc(F)c(F)c1	-1	0	5753	1	1
CCOC(=O)CSc1nnc(CNC(=O)c2cc(OCC)c(OCC)c(OCC)c2)n1C	-1	0	23875*	-6	2
CCOC(=O)/C(=C/C=C1\Sc2ccccc2N1CC)C(C)=O	-2	5	3709	-160	1
Cc1nc2cc(-c3ccccc3)nn2c(C)c1CCC(=O)N1CCC2(CC1)OCCO2	-1	-1	16588*	0	-2
C[C@@H]1CN([C@H](C)CO)C(=O)CCCn2nncc2CO[C@H]1CN(C)Cc1cccc(C(F)(F)F)c1	-2	0	3364	-18	-4
O=C(Nc1ccccc1-c1nc2ccccc2s1)c1ccc(Br)o1	0	0	23088*	-1	-3
CCCCOc1ccc(CN(C)c2ncnc(N)n2)cc1	1	?	22920*	1	-3
C/C(=N\O)c1cc(Cl)cc(Cl)c1O	?	2	4650	-8	34*
CC1=C(C(=O)N(C(C)C)C(C)C)CC(CC(=O)NCCc2ccccn2)C(=O)N1CCCN1CCCC1=O (centres undefined)	-12	0	4860	/	-10
